MCF10A rereplic: DNA re-replication induction in MCF 10a cells; MCF 10A DNA re-replication, Hoechst nuclear intensity, 48 h; Potency, µM (highest dose often 46.1 µM), inactives show at the highest dose activity, positive = re-replication, most hits filed as activators; 350,000 compounds, 2.9% hits; further: % of control where 0% means no effect; nearly all actives have a fitted effect of over 50% in size
SW480 rereplic: induces DNA re-replication in SW480 colon adenocarcinoma cells; SW480 DNA re-replication, Hoechst DNA content imaging, 48 h; Potency, µM (titrated, usually from 46.1 µM), for the others: top-dose re-replication activation, actives largely listed as activators; 340,000 compounds, 1.8% hits; further: % of control where 0% means no effect; nearly all actives have a fitted effect of over 55% in size
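DNA re-replication was detected as more nuclei of elevated Hoechst intensity after 48 hr exposure to compound (23 nL pinned per well of 250 cells).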
AT treatment: potential ataxia-telangiectasia treatments restoring KAP-1 phosphorylation; F2112 A-T fibroblasts, KAP-1 phosphorylation AlphaLISA; neocarzinostatin DNA damage 30 min before lysis; Potency, µM (titrated, usually from 57.5 µM), for inactives: at the top dose activation, usual class: activators; 320,000 compounds, 0.19% hits; AID 485349; further: % of control where 0% means no effect; nearly all actives have a fitted effect of over 45% in size
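hTERT-immortalized A-T patient fibroblasts (F2112), 500 cells/well in OPTI-MEM, 1% FBS, got compounds for 60 min, then NCS for 30 min at 37C. Lysates were then assayed for phospho-KAP-1 by AlphaLISA (anti-pKAP1 donor, anti-KAP1 acceptor beads), 6 hr at 25C.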
a7 integrin act: activates integrin-mediated alleviation for muscular dystrophy | alpha7betagal myoblasts, beta-gal FDG fluorescence, 48 h | Potency, µM (series often up to 38.3 µM), for inactives: at the highest dose activation, hits mostly activators | 350,000 compounds, 0.064% hits | AID 624291;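 further: 100% = response of the positive control SU9516; nearly all actives have a fitted effect of over 60% in size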
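alpha7betagal+/- myoblasts (passage 13, 250/well) treated 48 h at 37C with compounds at 1:260 dilution of DMSO stock. Lysed, then beta-galactosidase activity read as FDG fluorescence (ex 480/em 540) after 30 min, with pre-read for autofluorescence.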
Mito fusion yeast: blocks mitochondrial division or promotes mitochondrial fusion; S. cerevisiae fusion-defective mutant growth rescue, CellTiterGlo 48 h; Potency, µM (doses to about 46.1 µM), for inactives: top-dose growth rescue (activation), most hits filed as activators; 320,000 compounds, 0.23% hits; AID 485298; further: % of control where 0% means no effect; nearly all actives have a fitted effect of over 45% in size
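Luminescent cell viability in 1536-well qHTS format served as the measure of rescued growth in ts fusion-mutant S. cerevisiae cultured on non-fermentable YPEG for 48 hours at 37C.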
* = called active by the depositor; ? = inconclusive; . = not tested or not shown; ! = a repeat was not active; [ ] = remark or other dose. The list is not random: actives were taken first. Their share in the collection is about 4.2%. The call rests on the fitted dose curve; in most records, active means well fitted activation curve with a large enough effect; inconclusive means small, poorly fitted or top-dose-only effect; inactive means no such curve, though single readings can be large or run the other way. Potency means the concentration at half of the fitted maximal effect.

SMILES	MCF10A rereplic	SW480 rereplic	AT treatment	a7 integrin act	Mito fusion yeast
O=C(CCC1CCCCC1)Nc1cc(Cl)ccc1N1CCOCC1	?	?	19.5%	-31.5%	?
CCn1c(=N)n(CC(=O)c2ccc(Cl)c(Cl)c2)c2ccccc21	25.9µM*	?	28.2µM*	-17.0%	-28.6%
C=CCn1c(=N)n(CC(=O)c2ccc(Cl)cc2)c2ccccc21	?	19.7%	15.8µM*	-35.3%	-23.8%
COc1ccc(/C=N/Nc2nc3ccccc3s2)cc1O	15.0%	-3.9%	1.4%	0.0%	5.7%
O=C(Nc1cc(C(F)(F)F)ccc1N1CCCCC1)c1cccc([N+](=O)[O-])c1	?	-5.3%	1.8%	-18.7%	3.1%
NCCCC(N)CC(=O)NC1CNC(=O)C(C2CC(O)N=C(N)N2)NC(=O)/C(=C/NC(N)=O)NC(=O)C(CO)NC(=O)C(CO)NC1=O (stereo not given)	-1.0%	-3.8%	.	.	.
COc1cc(C(C[N+](=O)[O-])c2c(-c3ccccc3)cc3ccccn23)cc(OC)c1OC (stereo not given)	?	11.6µM*	.	-16.6%	-7.9%
COc1ccc(C2C(=O)c3ccccc3C2=O)cc1OC	2.4%	0.0%	-1.3%	41.3%	12.4%
C=CC(=O)Nc1sc2c(c1C(N)=O)CCCC2	20.6µM*	?	4.5%	-10.0%	2.0%
COC(=O)c1ccc(COC(=O)c2ccc(N(C)C)cc2)cc1	8.2µM*	?	32.7%	-1.3%	3.8%
CSc1nnc(CSCc2ccc(Cl)cc2Cl)n1-c1ccccc1	11.2µM*	19.1%	9.4%	7.5%	0.4%
COc1ccc(S(=O)(=O)N2CCCCC2)cc1NS(=O)(=O)c1ccccc1F	-44.5%	-0.5%	-0.1%	16.4%	-0.9%
CCOC(=O)C1=CN(Cc2cccc(F)c2)S(=O)(=O)NC1c1ccccc1 (stereo not given)	-3.7%	-16.8%	10.0%	24.0%	.
O=C(O)c1nn(CCOc2ccccc2F)c(=O)c2ccccc12	-1.3%	2.8%	1.4%	2.6%	5.4%
O=C(OCc1ccc(Br)cc1)c1ccncc1	6.9%	?	8.8%	0.0%	-5.2%
COc1cc(/C=N/O)cc(Br)c1OCc1ccc(Cl)cc1	17.8µM*	?	5.2%	23.4%	11.9%
Cc1cc(C(=O)NN)c2cc(Br)ccc2n1	21.9%	14.5%	.	-6.4%	6.9%
O=C(O)c1cccc([N+](=O)[O-])c1C(=O)Nc1nc2ccccc2s1	-1.2%	5.6%	0.6%	2.2%	-4.3%
O=C(CN1C(=O)CCSc2ccc(S(=O)(=O)N3CCOCC3)cc21)Nc1cccc(F)c1	2.5%	-1.5%	-0.9%	-4.0%	12.6%
COc1ccc(NC(=O)CN(C)C(=O)c2cn(-c3ccccc3)nc2-c2ccc(Cl)cc2)cc1	14.5%	23.1µM*	-17.8%	-61.1%	29.7%
CC(=O)Nc1ccc(C=NNc2ccc([N+](=O)[O-])cn2)cc1	9.6%	-0.2%	.	14.9%	.
COc1cc(/C=C/C(=O)CC(=O)/C=C/c2ccc(O)c(OC)c2)ccc1O	25.9µM*!	11.6µM*!	-25.3%	.	0.8%
Cc1ccc2c(c1)c(C1=NC(=S)NC1=O)c(O)n2C	0.1%	-11.2%	3.8%	0.0%	0.5%
COc1ccc(N2CCN(c3cc(C)c4ccc(C)cc4n3)CC2)cc1	20.6µM*	6.1%	-2.9%	19.2%	5.3%
COc1ccc(OC)c(NC(=O)c2ccc(NC3=NC4CS(=O)(=O)CC4S3)cc2)c1 (stereo not given)	0.8%	-10.9%	-7.3%	-3.0%	-2.3%
SMILES	MCF10A rereplic	SW480 rereplic	AT treatment	a7 integrin act	Mito fusion yeast
O=C(COC(=O)c1cccc(S(=O)(=O)N2CCCC2)c1)Nc1ccccc1C(F)(F)F	6.4%	4.61µM*	7.7%	0.0%	4.5%
CCOC(=O)c1ccc(Oc2nc(NC(C)(C)C)nc(N(C)C)n2)cc1	16.4µM*	?	.	8.3%	17.7%
Cc1cccc(OCCOCCSc2ncccn2)c1	0.8%	-3.7%	8.5%	-6.0%	-0.8%
Cc1cnc(C(=O)OCC(=O)NC(=O)c2ccccc2)cn1	9.5%	1.7%	-3.7%	1.9%	-0.7%
COc1ccc(/C=C/C(=O)N2CCNC(=O)C2)c(OC)c1	1.03µM*	7.6%	0.1%	-20.4%	2.9%
COc1cc(C2C3=C(COC3=O)Oc3cc4c(cc32)OCO4)ccc1OC(C)=O (stereo not given)	?	3.66µM*	.	3.0%	.
COc1ccc(Cn2c(=N)c(C(=O)NC3CCCCC3)cc3c(=O)n4ccccc4nc32)cc1	4.11µM*	4.61µM*	-3.5%	4.7%	-0.7%
C[C@]12CCC3c4ccc(O)cc4CCC3C1CC/C2=N\N (stereo not given in full)	?	-4.3%	.	6.1%	.
Cc1ccc(C(=O)O/N=C/c2c(N3CCOCC3)n(C)c3ccccc23)cc1	?	?	9.2%	-30.0%	-5.7%
Cc1ccc(-n2nc3ccc(NC(=O)/C=C/c4ccco4)cc3n2)cc1	11.6µM*	?	12.2%	-37.2%	7.4%
COc1ccccc1CNC(=O)/C(C#N)=C/c1ccc(OC)c(OC)c1OC	18.4µM*	-10.6%	31.5%	0.0%	-3.6%
COc1ccccc1CNC(=O)c1ccc(-c2ccccc2C(F)(F)F)o1	14.6µM*	0.6%	9.3%	-12.6%	?
Cc1nc(SC(C(N)=O)c2ccccc2)c(C#N)c(C)c1C (stereo not given)	-6.2%	-7.0%[9.22 µM]	3.8%	-11.0%	-1.2%
CCc1ccc(/C=C/c2c([N+](=O)[O-])c(=O)n(C)c(=O)n2C)cc1	13µM*	?	1.2%	-70.9%	-15.5%
CCOc1cc2c(C#N)c(N3CCCC3)nc(N)c2c(N)n1	10.7%	-13.5%	.	3.4%	.
COc1cc(C=C(c2nc3ccccc3s2)c2nc3ccccc3s2)ccc1O	20.6µM*	?	0.0%	0.0%	15.8µM*
CC(=O)c1ccc(/C=C/c2nc3ccccc3n2C)o1	18.4µM*	?	50.0%	?	-4.7%
COc1ccc(NC(=O)CCNC(=O)C2CCN(S(=O)(=O)c3ccc(OC)cc3)CC2)cc1	15.6%	?	-5.1%	10.4%	0.6%
Cc1cccc(-c2n[nH]nc2C2=CC(=O)CC(C)(C)C2)c1	.	.	.	9.0%	.
COc1ccc2[nH]c(=O)c(CN(Cc3nnnn3Cc3ccco3)C3CCCCC3)cc2c1	30.0%	?	-3.8%	15.6%	7.5%
Cc1ccc2nc(N3C(=O)C(O)=C(C(=O)c4ccco4)C3c3ccc(C)o3)sc2c1 (stereo not given)	20.6µM*	?	-3.9%	-20.6%	4.5%

Screens as filed in PubChem BioAssay.
